# Results filed as inconclusive are left out. Entries that show only a call come without a potency. Active and inactive are the calls of the source. Unless noted, the call rests on the fitted dose curve; in most records, active means well fitted curve in the direction sought with a large enough effect; inconclusive means small, poorly fitted or top-dose-only effect, or another doubt; inactive means no such curve, though single readings can be large; an effect the other way counts as inactive or inconclusive.
# Tests used:
# [1] = qHTS for Inhibitors of the Functional Ribonucleoprotein Complex (vRNP) of Lassa (LASV) Arenavirus: LASV Primary Screen - GLuc reporter signal (AID 1347082; calls by dose curve; tested in HEK293 reporter line; further: nearly all actives have a fitted effect of over 60% in size); details: LASV minigenome vRNP, Gaussia luciferase reporter; series mostly up to 57.5 µM
# [2] = qHTS for Inhibitors of the Functional Ribonucleoprotein Complex (vRNP) of Lassa (LASV) Arenavirus: Viability assay - alamar blue signal for LASV Primary Screen (AID 1347083; calls by dose curve; tested in HEK293 reporter line; further: nearly all actives have a fitted effect of over 80% in size); details: cell viability, alamar blue fluorescence (LASV minigenome counter-screen); series mostly up to 57.5 µM
# [3] = qHTS for Inhibitors of the Functional Ribonucleoprotein Complex (vRNP) of Lymphocytic Choriomeningitis Arenaviruses (LCMV): Viability assay - alamar blue signal for LCMV Primary Screen (AID 1347085; calls by dose curve; tested in HEK293 reporter line; further: nearly all actives have a fitted effect of over 80% in size); details: alamar blue viability counter-screen, LCMV vRNP screen cells; series mostly up to 57.5 µM
# [4] = target: Nucleoprotein (Lymphocytic choriomeningitis virus (strain Armstrong)) (UniProt P09992); test: qHTS for Inhibitors of the Functional Ribonucleoprotein Complex (vRNP) of Lymphocytic Choriomeningitis Arenaviruses (LCMV): LCMV Primary Screen - GLuc reporter signal (AID 1347086; calls by dose curve; further: nearly all actives have a fitted effect of over 70% in size); details: LCMV minigenome vRNP cell assay, Gaussia luciferase reporter; series mostly up to 57.5 µM
# Sequence of Nucleoprotein (Lymphocytic choriomeningitis virus (strain Armstrong)) (P09992 whole entry, looked up): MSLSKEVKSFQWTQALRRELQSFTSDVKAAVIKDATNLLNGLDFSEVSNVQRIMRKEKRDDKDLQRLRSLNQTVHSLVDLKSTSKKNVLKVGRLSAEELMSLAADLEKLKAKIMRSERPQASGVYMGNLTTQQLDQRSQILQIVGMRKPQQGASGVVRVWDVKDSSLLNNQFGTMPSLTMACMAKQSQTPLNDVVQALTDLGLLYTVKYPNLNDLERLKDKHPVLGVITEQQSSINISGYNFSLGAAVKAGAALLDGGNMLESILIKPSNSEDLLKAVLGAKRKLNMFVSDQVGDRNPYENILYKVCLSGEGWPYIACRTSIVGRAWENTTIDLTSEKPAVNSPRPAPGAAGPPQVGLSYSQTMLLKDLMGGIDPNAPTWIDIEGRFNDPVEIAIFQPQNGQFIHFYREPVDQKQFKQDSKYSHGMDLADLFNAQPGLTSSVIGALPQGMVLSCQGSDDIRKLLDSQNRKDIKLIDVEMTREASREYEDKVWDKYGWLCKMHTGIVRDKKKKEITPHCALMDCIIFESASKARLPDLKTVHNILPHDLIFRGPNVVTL
# [5] = qHTS of pediatric cancer cell lines to identify multiple opportunities for drug repurposing: Primary screen for TC32 cells (AID 1347089); details: TC32 Ewing sarcoma viability, CellTiter-Glo luminescence, 48 h; series mostly up to 45.8 µM; further: nearly all actives have a fitted effect of over 60% in size
# How it was run: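 Luminescent ATP read-out (CellTiter-Glo) of metabolically active TC32 cells after 48 h exposure. Concentration-response curves came from 11-point (MIPE, 0.78 nM–46 µM) or 8-point (NPC, 0.59 nM–46 µM) primary titrations; follow-up used 11 points.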
# [6] = qHTS of pediatric cancer cell lines to identify multiple opportunities for drug repurposing: Primary screen for DAOY cells (AID 1347090); details: DAOY medulloblastoma viability, CellTiter-Glo luminescence, 48 h; series mostly up to 46 µM; further: nearly all actives have a fitted effect of over 55% in size; further: potency means the concentration at half of the fitted maximal effect
# How it was run: (§1)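 Viability measured as metabolically active cells via CellTiter-Glo luminescence following 48 hours of compound exposure, 11-point dilutions in confirmatory testing. 500-1,000 cells/well plated 5 hours before dosing; controls were DMSO and 2.3 µM bortezomib.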
# [7] = qHTS of pediatric cancer cell lines to identify multiple opportunities for drug repurposing: Primary screen for SJ-GBM2 cells (AID 1347091); details: SJ-GBM2 viability, CellTiter-Glo luminescence, 48 h; series mostly up to 46 µM
# How it was run: as §1
# [8] = qHTS of pediatric cancer cell lines to identify multiple opportunities for drug repurposing: Primary screen for A673 cells (AID 1347092); details: A673 Ewing sarcoma viability, CellTiter-Glo ATP luminescence, 48 h; series mostly up to 46 µM; further: nearly all actives have a fitted effect of over 45% in size; further: potency means the concentration at half of the fitted maximal effect
# How it was run: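 Cell viability of A673 measured by CellTiter-Glo ATP luminescence after 48 hours compound exposure. Dilution series spanned 0.78 nM to 46 µM (MIPE, 11-point) or 0.59 nM to 46 µM (NPC, 8-point); bortezomib 2.3 uM positive control.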
# [9] = qHTS of pediatric cancer cell lines to identify multiple opportunities for drug repurposing: Primary screen for SK-N-MC cells (AID 1347093); details: SK-N-MC viability, CellTiter-Glo luminescence, 48 h; series mostly up to 46 µM
# How it was run: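 Metabolically active cells were quantified by ATP-dependent luminescence (CellTiter-Glo, 15 min at room temperature) following 48 h treatment. Cells had been plated at 500-1,000 per well and settled for 5 h beforehand.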
SMILES,Potency [1],Potency [2],Potency [3],Potency [4],Potency [5],Potency [6],Potency [7],Potency [8],Potency [9]
CCc1cc(OC)c(C[C@H](C)N)cc1OC,inactive,inactive,inactive,inactive,inactive,inactive,–,–,–
CCOC(=O)NC(O)C(Cl)(Cl)Cl (centres undefined),inactive,inactive,inactive,inactive,inactive,inactive,inactive,inactive,inactive
CNC(C)Cc1ccccc1OC (centres undefined),inactive,inactive,inactive,inactive,inactive,inactive,inactive,inactive,–
O=C1CN2CCOC2(c2ccccc2Cl)c2cc(Cl)ccc2N1 (centres undefined),inactive,inactive,inactive,inactive,inactive,inactive,inactive,inactive,inactive
COP(=S)(OC)Oc1ccc(S(N)(=O)=O)cc1,inactive,inactive,inactive,inactive,inactive,inactive,inactive,inactive,inactive
O=C(CBr)Nc1ccc(Cl)cc1C(=O)c1ccccc1F,inactive,inactive,inactive,inactive,inactive,inactive,inactive,inactive,inactive
CN1C(=O)CN=C(c2ccccc2)c2cc([N+](=O)[O-])ccc21,inactive,inactive,inactive,inactive,inactive,inactive,inactive,inactive,–
CC(C)=CCN1CC[C@@]2(C)c3cc(O)ccc3C[C@@H]1[C@@H]2C,inactive,inactive,inactive,inactive,inactive,inactive,–,–,–
CN(C)CCN(Cc1ccccc1)c1ccccn1,inactive,inactive,inactive,inactive,–,–,–,–,–
Clc1ccc(C(OCCN2CCCCC2)c2ccccc2)cc1 (centres undefined),inactive,inactive,inactive,inactive,inactive,inactive,–,–,–
NC1(c2ccccc2)CCCCC1,inactive,inactive,inactive,inactive,inactive,inactive,inactive,30.3 µM (active),–
CCOC(=O)c1ncn2c1CN(C)C(=O)c1c(I)cccc1-2,inactive,inactive,inactive,inactive,inactive,inactive,inactive,inactive,inactive
CCOC(=O)C(c1c(O)c2ccccc2oc1=O)c1c(O)c2ccccc2oc1=O,inactive,inactive,inactive,inactive,inactive,inactive,inactive,inactive,–
C[N+]1(C)[C@@H]2CC[C@H]1CC(OC(=O)C(CO)c1ccccc1)C2 (some centres undefined),inactive,inactive,inactive,inactive,inactive,inactive,inactive,inactive,–
CCCN(CCC)CCc1c[nH]c2ccccc12,inactive,inactive,inactive,inactive,inactive,inactive,–,–,–
Oc1ccc([C@H]2CNCc3c2ccc(O)c3O)cc1O,inactive,inactive,inactive,inactive,inactive,–,–,–,–
CC(C)=C[C@@H]1[C@@H](C(=O)OCc2coc(Cc3ccccc3)c2)C1(C)C,inactive,inactive,inactive,inactive,inactive,inactive,inactive,inactive,–
CC(=O)OC1(c2ccccc2)CCN(CCc2ccccc2)CC1,inactive,inactive,inactive,inactive,inactive,inactive,–,–,–
Cc1nc(C2CCCCC2)c(-c2ccc(S(N)(=O)=O)c(F)c2)o1,inactive,inactive,inactive,inactive,–,–,–,–,–
CC(Cc1ccccc1)NCc1ccccc1Cl (centres undefined),inactive,inactive,inactive,inactive,inactive,inactive,–,–,–
CN(C)CCc1c[nH]c2cccc(O)c12,inactive,inactive,inactive,inactive,inactive,inactive,inactive,–,–
CC[C@H]1C[C@@H]2C[C@H]3c4[nH]c5ccc(OC)cc5c4CCN(C2)[C@@H]13,inactive,inactive,inactive,inactive,inactive,37.8 µM (active),inactive,–,–
C[C@]12C=CC(=O)C=C1CC[C@@H]1[C@@H]2CC[C@@]2(C)[C@H]1CC[C@]2(C)O,inactive,inactive,inactive,inactive,inactive,inactive,–,–,–
CCC(=O)O[C@]1(C(=O)COC)[C@@H](C)C[C@H]2[C@@H]3CCC4=CC(=O)C=C[C@]4(C)C3(F)[C@@H](O)C[C@@]21C (some centres undefined),inactive,inactive,inactive,inactive,–,–,–,–,–
Nc1ccc(N)cc1,inactive,inactive,inactive,inactive,inactive,inactive,inactive,21.1 µM (active),–
C[C@@H]1CC[C@H]2[C@@H](C)C(=O)O[C@@H]3O[C@@]4(C)CC[C@@H]1[C@]32OO4,inactive,inactive,inactive,inactive,inactive,inactive,inactive,inactive,–
C[C@]12CC[C@H]3[C@@H](CCC4=CC(=O)CC[C@@H]43)[C@@H]1CC[C@@H]2O,inactive,inactive,inactive,inactive,inactive,inactive,inactive,inactive,inactive
C[C@H]1C(=O)O[C@@H]2CCN3CC=C(COC(=O)[C@](C)(O)[C@]1(C)O)[C@H]23,inactive,inactive,inactive,inactive,inactive,inactive,inactive,inactive,–

SMILES,Potency [1],Potency [2],Potency [3],Potency [4],Potency [5],Potency [6],Potency [7],Potency [8],Potency [9]
CCN(CC)Cc1nccn1-c1ccc([N+](=O)[O-])cc1C(=O)c1ccccc1Cl,inactive,inactive,inactive,inactive,inactive,inactive,inactive,inactive,–
Cc1ccc(N=CN(C)C=Nc2ccc(C)cc2C)c(C)c1,inactive,inactive,inactive,inactive,inactive,inactive,inactive,inactive,inactive
CC1Sc2c(C(=O)O)c(=O)c3cc(F)c(N4CCNCC4)cc3n21 (centres undefined),inactive,inactive,inactive,inactive,inactive,inactive,inactive,–,–
CCCN(CCC)C(=O)C(CCC(=O)O)NC(=O)c1ccccc1 (centres undefined),inactive,inactive,inactive,inactive,–,–,–,–,–
C[C@]12CC[C@H]3[C@@H](CC=C4C[C@@H](O)CC[C@@]43C)[C@@H]1CC[C@@H]2O,inactive,inactive,inactive,inactive,inactive,inactive,inactive,inactive,inactive
CC(=O)O[C@]1(C(C)=O)CC[C@H]2[C@@H]3C=C(Cl)C4=CC(=O)CC[C@]4(C)[C@H]3CC[C@@]21C,inactive,inactive,inactive,inactive,–,–,–,–,–
CC(C)NCC(O)c1ccc(N)c(C#N)c1 (centres undefined),inactive,inactive,inactive,inactive,inactive,inactive,inactive,inactive,inactive
CCc1ccc(C2CCNCC2)cc1,inactive,inactive,inactive,inactive,inactive,inactive,inactive,inactive,inactive
CCC(=O)OC1(c2ccccc2)CCN(C)CC1,inactive,inactive,inactive,inactive,inactive,inactive,inactive,inactive,inactive
C[C@]12CC[C@H](O)CC1=CC[C@@H]1[C@@H]2CC[C@]2(C)C(=O)CC[C@@H]12,inactive,inactive,inactive,inactive,inactive,inactive,inactive,inactive,inactive
CCC1(c2cccc(O)c2)CCCCN(C)C1 (centres undefined),inactive,inactive,inactive,inactive,inactive,inactive,inactive,inactive,inactive
C=CCN1CC[C@]23CCCC[C@H]2[C@H]1Cc1ccc(O)cc13,inactive,inactive,inactive,inactive,inactive,inactive,inactive,inactive,inactive
CC(C)(O)C(Cl)(Cl)Cl,inactive,inactive,inactive,inactive,inactive,inactive,inactive,inactive,inactive
Cc1nc2ccccc2c(=O)n1-c1ccccc1Cl,inactive,inactive,inactive,inactive,inactive,inactive,inactive,inactive,inactive
O=c1[nH]c2cc(Cl)ccc2n1C1CCNCC1,inactive,inactive,inactive,inactive,inactive,inactive,inactive,inactive,inactive
Sc1ccccc1Cl,inactive,inactive,inactive,inactive,inactive,inactive,inactive,inactive,inactive
CCCOC(=O)Cc1ccc(OCC(=O)N(CC)CC)c(OC)c1,inactive,inactive,inactive,inactive,inactive,inactive,inactive,inactive,inactive
NCc1cccnc1,inactive,inactive,inactive,inactive,inactive,inactive,inactive,inactive,inactive
COc1cc(CC#N)cc(OC)c1OC,inactive,inactive,inactive,inactive,inactive,inactive,inactive,inactive,inactive
ClCCCN1CCN(c2cccc(Cl)c2)CC1,inactive,inactive,inactive,inactive,inactive,inactive,inactive,inactive,inactive
COc1ccc(CN2CCNCC2)c(OC)c1OC,inactive,inactive,inactive,inactive,inactive,inactive,inactive,inactive,inactive
Nc1ccccc1C(=O)OCC(O)CO (centres undefined),inactive,inactive,inactive,inactive,inactive,inactive,inactive,inactive,inactive
C#C[C@]1(O)C=C[C@H]2[C@@H]3CCC4=CC(=O)CC[C@@H]4[C@H]3CC[C@@]21CC,inactive,inactive,inactive,inactive,inactive,inactive,inactive,inactive,inactive
CCOC(=O)NC(C)(C)Cc1ccc(Cl)cc1,inactive,inactive,inactive,inactive,inactive,inactive,inactive,inactive,inactive
OC(c1ccccc1)(c1ccccc1)C1CCNCC1,inactive,inactive,inactive,inactive,inactive,inactive,inactive,inactive,inactive
Cc1c(Cl)c(=O)oc2cc(OP(=O)(OCCCl)OCCCl)ccc12,inactive,inactive,inactive,inactive,inactive,inactive,inactive,inactive,inactive
CCCC(C)C1(CC)C(=O)N=C(S)NC1=O (centres undefined),inactive,inactive,inactive,inactive,inactive,inactive,inactive,inactive,inactive

# — PubChem BioAssay (NCATS)
